ERK AVP block – vasopressin-driven ERK pathway inhibition | Potency, µM (highest dose often 57.5 µM), hits mostly inhibitors | 72,000 compounds, 0.99% hits | HEK293-V1b, vasopressin-stimulated pERK AlphaScreen; further: nearly all actives have a fitted effect of over 55% in size
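V1b-HEK293 cells; cpd 30 min 37C; 25 nM vasopressin 5 min; lyse 10 min; AlphaScreen beads 5 hr RT. Normalized to DMSO basal and 25 nM vasopressin; AC50 by Hill fit.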
CRE Fsk mod – modulators of forskolin-stimulated CRE signaling in CHO cells. CHO CRE-bla reporter (cAMP response element driving beta-lactamase), forskolin EC10, beta-lactamase ratio. Potency, µM (series often up to 38.2 µM), most hits filed as activators. 71,000 compounds, 2.5% hits; active means well fitted activation curve with a large enough effect in the signal ratio, with a control signal flat, not every such curve was filed as active; inconclusive means small, poorly fitted or top-dose-only effect, or effect the other way, or a change in a side signal; the % refers to the signal ratio
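Titrated compounds plus EC10 NKH 477 on CHO CRE-bla cells, 3 h, 37 °C. CCF4, 2 h RT. Ratio 460/530 nm → AC50.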
HEK293 cAMP ctrl – raises cAMP in parental HEK293 cells, TSHR agonist counter-screen. parental HEK293 CNG cAMP sensor, membrane potential fluorescence. AID 938. 73,000 compounds, 2.5% hits. Potency, µM (titrated, usually from 57.1 µM), usual class: activators; further: nearly all actives have a fitted effect of over 55% in size
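Parental HEK 293 cells stably expressing a modified CNG channel (no TSHR) report cAMP rise as membrane depolarization. Membrane potential dye with 100 uM RO 20-1724 was loaded for 60 min at room temperature, then compound added for 30 min; fluorescence read at 590 nm.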
TSHR agonist – activates the human thyroid stimulating hormone receptor; AID 926; HEK293-CNG-TSHR cells (CNG channel as cAMP sensor), membrane potential dye, cAMP; 73,000 compounds, 0.48% hits; P16473; Potency, µM (series often up to 57.1 µM), usual class: activators; active means well fitted activation curve with a large enough effect in the main read-out, with a control signal flat, not every such curve was filed as active; inconclusive means small, poorly fitted or top-dose-only effect, or a change in a side signal; inactive means no such curve, though single readings can be large or run the other way; reference of the percent scale not stated here;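 further: the control signal comes from parental cells without the receptor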
Target sequence (P16473 whole entry, looked up): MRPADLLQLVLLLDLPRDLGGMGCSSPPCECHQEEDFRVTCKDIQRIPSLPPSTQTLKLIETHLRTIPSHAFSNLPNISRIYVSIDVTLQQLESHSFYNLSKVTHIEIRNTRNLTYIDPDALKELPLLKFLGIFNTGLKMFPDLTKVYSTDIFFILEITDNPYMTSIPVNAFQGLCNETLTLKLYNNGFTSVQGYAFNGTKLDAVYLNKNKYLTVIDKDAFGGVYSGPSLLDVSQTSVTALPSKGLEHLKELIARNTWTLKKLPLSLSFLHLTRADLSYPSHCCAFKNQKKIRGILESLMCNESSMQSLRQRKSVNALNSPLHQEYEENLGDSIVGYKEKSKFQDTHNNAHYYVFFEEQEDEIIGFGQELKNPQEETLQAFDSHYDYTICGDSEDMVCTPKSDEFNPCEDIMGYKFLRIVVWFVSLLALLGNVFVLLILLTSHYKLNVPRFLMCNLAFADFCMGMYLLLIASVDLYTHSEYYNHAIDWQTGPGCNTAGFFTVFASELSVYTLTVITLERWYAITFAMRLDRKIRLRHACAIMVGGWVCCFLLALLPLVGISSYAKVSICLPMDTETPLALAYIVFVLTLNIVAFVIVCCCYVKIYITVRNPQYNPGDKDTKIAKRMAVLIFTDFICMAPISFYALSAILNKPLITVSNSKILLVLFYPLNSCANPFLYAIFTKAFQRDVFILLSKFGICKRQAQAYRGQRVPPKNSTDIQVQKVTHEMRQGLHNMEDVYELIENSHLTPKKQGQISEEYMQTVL
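HEK 293 cells stably expressing TSHR and a cAMP-gated CNG channel; parental CNG-only cells as counterscreen. Cells preloaded 60 min with membrane potential dye plus 100 uM RO 20-1724, then compound 30 min; fluorescence read at 590 nm.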
Each line names hits and unclear results; the compound was inactive in the other large screens; ! = a repeat was not active. Hits are enriched below; roughly 6% of the tested compounds scored in any of these assays. Unless noted, the call rests on the fitted dose curve; in most records, active means well fitted curve in the direction sought with a large enough effect; inconclusive means small, poorly fitted or top-dose-only effect, or another doubt; inactive means no such curve, though single readings can be large; an effect the other way counts as inactive or inconclusive.

Cc1cccc2cc(CN(Cc3nnnn3Cc3ccco3)C3CCCC3)c3nnnn3c12	CRE Fsk mod inconclusive, HEK293 cAMP ctrl 10µM, TSHR agonist inconclusive
CC(C)n1c2ccccc2c2nc3ccccc3nc21	CRE Fsk mod 1.6µM, HEK293 cAMP ctrl inconclusive, TSHR agonist inconclusive
COc1ccc(CNc2ncncc2-c2ccccc2Cl)c(OC)c1	HEK293 cAMP ctrl 32µM, TSHR agonist inconclusive
Cn1cc(/C=N/n2cnc3scc(-c4ccccc4)c3c2=O)c2ccccc21	none
CC(C)CO/N=C1/C[C@@H](O)[C@@H](O)[C@@H]2[C@@H]3C(=O)N(c4cccc(Oc5ccccc5)c4)C(=O)[C@H]3CC[C@H]12	none (no result: CRE Fsk mod)
CCOC(=O)OCC1OC(C#Cc2ccccc2)C=CC1OC(=O)OCC (centres undefined)	none (no result: CRE Fsk mod)
O=C(NC1CCCC1)C(c1ccncc1)N(Cc1cccs1)C(=O)c1csnn1 (centres undefined)	HEK293 cAMP ctrl inconclusive, TSHR agonist inconclusive
O=C(O)[C@@H]1CCCN[C@H]1C(=O)O	none
CCN(CC)S(=O)(=O)c1ccc2c(c1)nc(SCc1nc3ccsc3c(=O)[nH]1)n2CC	ERK AVP block inconclusive, CRE Fsk mod 5.01µM, HEK293 cAMP ctrl inconclusive, TSHR agonist inconclusive
CCC(Sc1nc2n[nH]c(C)c2c(=N)n1-c1ccc(C)c(Cl)c1)C(=O)N1CCOCC1 (centres undefined)	CRE Fsk mod inconclusive
COc1cc2oc(-c3ccccc3)cc(=O)c2cc1OC	CRE Fsk mod 6.3µM
CC#C[C@@]1(O)CC[C@@H]2[C@@H]3CCC4=CC(=O)CCC4=C3[C@@H](c3ccc(N(C)C)cc3)C[C@]21C	none (no result: ERK AVP block)
CCN(c1ccccc1)c1cc(NC)[n+](C)c(C)n1	HEK293 cAMP ctrl 32µM, TSHR agonist inconclusive
COC(=O)C1CC1C(NC(=O)[C@H]1CCCCN1)c1ccccc1 (some centres undefined)	HEK293 cAMP ctrl inconclusive, TSHR agonist inconclusive
CN(C)c1ccc(NC(=O)CCCc2ccccc2)cc1	ERK AVP block 20µM, CRE Fsk mod inconclusive
O=C1c2ccccc2C(Cc2ccnc(F)c2)(Cc2ccnc(F)c2)c2ccccc21	HEK293 cAMP ctrl 0.25µM, TSHR agonist inconclusive (no result: CRE Fsk mod)
CC(=O)[C@H]1CC[C@@H]2[C@]1(C)CC=C1[C@]23C=C[C@]2(C[C@H](O)CC[C@@]12C)[C@H](C(=O)O)[C@@H]3C(=O)O	none
COc1cccc(Cn2c(=O)cnc3cnc(Oc4ccccc4)nc32)c1	ERK AVP block inconclusive
CO[C@@H]1COC(=O)[C@H](COCc2ccccc2)NC(=O)C/C=C\[C@@H](C)[C@H](OC)COC(=O)[C@@H](C)NC(=O)C/C=C\[C@H]1C	none (no result: CRE Fsk mod, TSHR agonist)
CC1=C(C(=O)Nc2ccccc2)C(c2cccnc2)n2nc(-c3cccnc3)nc2N1 (centres undefined)	none
CC1CCN(C(c2ccccc2)c2nnnn2C(C)(C)C)CC1 (centres undefined)	HEK293 cAMP ctrl 20µM, TSHR agonist inconclusive
COc1ccc(S(=O)(=O)NCc2ccco2)cc1-c1nnc2c3ccccc3c(C)nn12	ERK AVP block inconclusive, CRE Fsk mod 5µM (no result: TSHR agonist)
CCOC(=O)N1CCN(C(=O)c2ccc3c(=O)n(Cc4ccc(OC)cc4)c(=S)[nH]c3c2)CC1	ERK AVP block 31.6µM, CRE Fsk mod inconclusive
COc1ncc2nc(-c3cccs3)c(=O)n(CCc3ccccc3)c2n1	ERK AVP block inconclusive, CRE Fsk mod inconclusive
c1ccc(Cn2nnnc2C(c2cccs2)N2CCCCCC2)cc1 (centres undefined)	HEK293 cAMP ctrl 25µM, TSHR agonist inconclusive
Cc1cc(N2CCCC2)ccc1/C=N/n1cnnc1	CRE Fsk mod inconclusive
COc1ccc(NC(=O)CSc2nnc(-c3ccccc3Cl)n2Cc2ccco2)c(OC)c1	HEK293 cAMP ctrl 20µM, TSHR agonist inconclusive
COc1ccccc1-c1nnc2sc(-c3cnccn3)nn12	CRE Fsk mod inconclusive
Cc1nc2cnc(N3CCN(C)CC3)nc2n(C)c1=O	none
COC(=O)c1ccc(CSc2ncnc3ccccc23)o1	none (no result: TSHR agonist)
Cc1ccc(OCCn2c(NC(=O)c3ccco3)nc3ccccc32)cc1	HEK293 cAMP ctrl 16µM, TSHR agonist inconclusive
COc1ccc(Cc2nnc3n2N=C(c2cc4ccccc4o2)CS3)cc1OC	CRE Fsk mod 3.16µM, HEK293 cAMP ctrl 25.1µM, TSHR agonist inconclusive
CCc1ccc2oc(-c3cccc(NC(=O)c4cccnc4)c3)nc2c1	ERK AVP block 25.1µM
NCCCc1c(-c2ccccc2)nc(N)[nH]c1=O	none
COc1ccccc1CNc1ccnc(-c2ccc(N(C)C)cc2)n1	ERK AVP block inconclusive, CRE Fsk mod 13µM
CCCCNC(=O)COC(=O)c1cc2c(C)nn(-c3ccccc3)c2s1	CRE Fsk mod 5.01µM, HEK293 cAMP ctrl inconclusive, TSHR agonist inconclusive
Cc1cc(C2(c3cc(C)c(O)cc3C)OS(=O)(=O)c3ccccc32)c(C)cc1O	ERK AVP block inconclusive
CCCc1cc(=O)n2[nH]c(-c3cc(OC)c(OC)c(OC)c3)nc2n1	TSHR agonist 25µM
COC(=O)C1=C(C)N(Cc2ccco2)C(=O)C1	CRE Fsk mod inconclusive

Bioassay records: PubChem, National Center for Advancing Translational Sciences (NCATS)
